Screening data as filed in PubChem BioAssay.
A selection: hits, their analogues and other compounds. The true share with any hit is near 1.1%.
S1P2 agonist: activates the human S1P2 receptor; O95136; S1P2-expressing cell line, agonist reporter read-out; activation, % at 4.5 µM; actives 0.46% (n = 97,000); AID 729; in the data active = activation above about 16%;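 note: 0% = vehicle low control and 100% = maximal reference agonist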
Target sequence (O95136 whole entry, looked up): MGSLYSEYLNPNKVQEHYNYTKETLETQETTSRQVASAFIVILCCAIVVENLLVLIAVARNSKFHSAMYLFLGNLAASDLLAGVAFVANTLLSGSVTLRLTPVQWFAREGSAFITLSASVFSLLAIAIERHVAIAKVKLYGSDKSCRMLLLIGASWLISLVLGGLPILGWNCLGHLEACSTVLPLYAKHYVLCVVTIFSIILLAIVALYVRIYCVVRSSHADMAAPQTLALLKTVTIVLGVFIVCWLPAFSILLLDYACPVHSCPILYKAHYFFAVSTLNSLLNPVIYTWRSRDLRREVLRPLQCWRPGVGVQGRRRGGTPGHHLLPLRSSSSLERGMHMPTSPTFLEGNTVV
S1P2 blocker: blocks the human S1P2 receptor. AID 736. O95136. inhibition, % at 5 µM. cell-based S1P2 antagonist assay, inhibition at 5 uM. actives 0.21% (n = 97,000); in the data active = inhibition above about 45%;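 note: CRE beta-lactamase reporter cells expressing human S1P2 stimulated with S1P; 0% = agonist at EC80 alone and 100% = agonist plus reference antagonist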
GALR2 antag: blocks the human galanin receptor 2 | inhibition, % at 4 µM | GALR2-expressing cells, antagonist mode | AID 828 | actives 0.39% (n = 140,000) | O43603;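 note: cells stimulated with galanin 1-16 at roughly its EC80; 0% = agonist challenge control and 100% = basal control without agonist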
GALR2 agonist: agonists of human galanin receptor 2 (GALR2) | O43603 | GALR2-expressing cells, agonist activation read-out | activation, % (concentration not given with the values) | actives 0.48% (n = 140,000) | AID 803; in the data active = activation above about 5%, passing the limit was not always enough;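 note: 0% = vehicle buffer wells and 100% = reference agonist at full effect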
GALR2 ant conf: confirmation of human galanin receptor 2 (GALR2) antagonists | GALR2-expressing cells, antagonist mode, inhibition | actives 60% (n = 480) | shares compounds with GALR2 antag | inhibition, % at 4 µM;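 note: cells stimulated with galanin at about its EC80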
BLA inh counter: counter-screen for GALR2 antagonists: beta-lactamase reporter inhibitors; inhibition, % at 4.2 µM; shares compounds with GALR2 antag; actives 36% (n = 480); CHO NFAT-BLA reporter, beta-lactamase FRET, thapsigargin-stimulated;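 active = inhibition above the mean inhibition across tested compounds plus 3 SD, cut at about 27% in these data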;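 note: 0% = 500 nM thapsigargin stimulated wells and 100% = unstimulated BSA only wells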
Numbers without * were called inactive; . = no result given. Cut-off read from the data, not from the text of the source, unless noted: active = inhibition above about 27%; inactive = the rest.

SMILES	S1P2 agonist	S1P2 blocker	GALR2 antag	GALR2 agonist	GALR2 ant conf	BLA inh counter
Cc1cc(C)c(S(=O)(=O)NCc2ccncc2)c(C)c1	-5	47*	31*	1	35*	9
COCc1nnc(NC(=O)c2ccccc2[N+](=O)[O-])s1	.	.	5	0	.	.
Cn1nc(CC(=O)Nc2ccc3c(c2)OCCO3)c2ccccc2c1=O	.	.	36*	-1	42*	17
Cc1ccc(NC(=O)C2CC(=O)N/C(=N/N=C/c3ccco3)S2)cc1C (stereo not drawn)	.	.	-4	0	.	.
CCNc1nc(NC(C)(C)C)nc(N2CCCC2)n1	0	-23	13	0	.	.
C#CC(=O)N(c1cccc(OC)c1)C(C(=O)NC1CCCC1)c1cccs1 (stereo not drawn)	-8	41	62*	-2	72*	58*
Cc1ccc(S(=O)(=O)NC(C(=O)Oc2ccc3c(C(F)(F)F)cc(=O)oc3c2)c2ccccc2)cc1 (stereo not drawn)	.	.	35*	0	25	31*
CC1=C(C)/C(=N\OS(=O)(=O)c2ccc(C)cc2)C=CC1=O	.	.	85*	-1	70*	64*
CN(C)c1ccc(C(=O)c2ccc(N(C)C)c3ccccc23)cc1	4	4	30*	1	33*	64*
Cc1ccc(-n2c(Cl)c(Cl)nc(Cl)c2=O)cc1	.	.	81*	2	92*	99*
CC(C)CC(COCc1ccc(Cl)cc1)N1CCN(C(=O)c2ccc(Cl)cc2Cl)CCC1=O (stereo not drawn)	.	.	-10	-1	.	.
Cc1ccc(NC(=O)/C=C/c2ccc([N+](=O)[O-])s2)c(C)c1	.	.	33*	1	54*	55*
COc1ccccc1NC(=O)Cc1nn(C)c(=O)c2ccccc12	-4	29	35*	-2	40*	14
NC(=S)Nn1c(-c2ccccc2)nc2ccccc2c1=O	.	.	1	1	.	.
O=C(N/N=C/c1cn(-c2ccccc2)nc1-c1cccs1)c1ccccc1F	.	.	14	-1	.	.
Nn1cnnc1N/N=C/c1cc(Br)cc(Br)c1O	-1	-10	31*	-4	8	0
Cc1n[nH]c(C)c1N1C(=O)c2cccc3c(Br)ccc(c23)C1=O	-10	74*	44*	-1	28*	25
C=C1C(=O)[C@@]23[C@H](O)C[C@@H]4C(C)(C)CC[C@H](O)[C@@]4(C)[C@@H]2CC[C@@H]1[C@H]3O	.	.	38*	0	38*	58*
O=C(OCn1ncc(Cl)c(Cl)c1=O)c1cccc(C(F)(F)F)c1	1	30	46*	-1	66*	43*
Cn1c(CNC(=O)Nc2cccc(Cl)c2)nnc1SCc1ccccc1	-7	33	28*	-2	15	8
Cc1ccc(C(=O)NC(=S)Nc2ccc(NC(=O)c3cccs3)cc2)cc1[N+](=O)[O-]	.	.	-3	1	.	.
N#Cc1c(NC(=O)/C=C/c2ccco2)sc2c1CCCC2	.	.	31*	5.9*	32*	64*
O=C(N/N=C/c1ccc(-c2ccccc2[N+](=O)[O-])o1)c1cncc(Br)c1	.	.	20	-1	.	.
Cn1c(=O)c(NCCc2ccccc2)c2c3c(cccc31)C(=O)c1ccccc1-2	-4	29	40*	1	38*	42*
O=c1cc(-c2ccc([N+](=O)[O-])cc2)nc2cc(-c3ccc(F)cc3)[nH]n12	.	.	2	-1	.	.
SMILES	S1P2 agonist	S1P2 blocker	GALR2 antag	GALR2 agonist	GALR2 ant conf	BLA inh counter
c1ccc2c(c1)[nH]c1c(NCC3CCCO3)ncnc12 (stereo not drawn)	-11	10	28*	0	27*	5
O=C(OCn1ncc(Br)c(Br)c1=O)c1ccccc1Cl	-5	51*	79*	-3	95*	97*
Cc1cc(C)c(C(=O)COC(=O)CCNS(=O)(=O)c2c(Cl)cccc2Cl)cc1C	.	.	13	-1	.	.
COc1ccc2[nH]c3c(NCCN(C(C)C)C(C)C)ncnc3c2c1	-6	-11	6	0	.	.
CCOC(=O)CC1=NN(c2ccccc2)C(=O)/C1=C\c1ccc(OC)cc1OC	.	.	-5	-1	.	.
CN(C(=S)NC1CCCCC1)C1(c2ccccc2Cl)CCCCC1=O (stereo not drawn)	.	.	27*	0	34*	8
O=C(Nc1ncc(Cc2ccc(SC(F)F)cc2)s1)c1ccc(OC(F)F)cc1	.	.	33*	3	8	27*
Cc1ccc(-c2cc(C(=O)OCC(=O)Nc3cc(C)on3)c3ccccc3n2)c(C)c1	-1	-2	-2	-2	.	.
CCN(CC)CC(=O)N1c2ccccc2Sc2ccc(Cl)cc21	-6	8	29*	-1	16	7
Cn1nc(C(C)(C)C)cc1C(=O)NCc1ccc(N2CCCC2=O)cc1	.	.	45*	-2	39*	9
COC(=O)c1ccccc1S(=O)(=O)N1Cc2cc([N+](=O)[O-])ccc2Oc2ccccc21	-3	7	0	-2	.	.
Nc1ccc2nc(-c3cccs3)[nH]c2c1	-3	-14	28*	-1	4	3
O=C(CSc1nnnn1C1CCCC1)NCc1ccccc1	-3	15	-3	-1	.	.
CCOC(=O)COc1ccc(S(=O)(=O)N2CCN(c3ccccc3)CC2)cc1	.	.	3	0	.	.
N#Cc1ccc(-c2ccccc2)nc1SCC(=O)c1cc2ccccc2oc1=O	-7	30	38*	-1	21	19
COc1ccc(NC(=O)CSc2nnc(-c3ccccc3)n2N)cc1	-1	-3	3	-1	.	.
O=C(CCl)N1N=C(c2ccco2)CC1c1cccs1 (stereo not drawn)	.	.	29*	-1	33*	18
COc1ccccc1N(CC(=O)NCc1ccccc1)C(=O)CCC(=O)Nc1cc(C)ccn1	-4	16	2	-1	.	.
CCCC(c1nnnn1Cc1ccco1)N1CCN(C2CCCC2)CC1 (stereo not drawn)	.	.	69*	-2	7	27*
Nc1nc(Nc2cccc(F)c2)nc2ccccc12	.	.	31*	-1	24	13
O=C(CSc1ccc(Cl)cc1)N1CCOCC1	-5	-5	29*	-2	-2	-4
O=C(NNS(=O)(=O)c1ccc([N+](=O)[O-])cc1)c1cnn(-c2ccccc2)c1-n1cccc1	-2	11	-5	1	.	.
Nc1c(C(=O)Nc2ccccc2F)sc2nc(-c3ccco3)ccc12	-8	34	31*	-1	27	22
CC(NC(=O)OC(C)(C)C)C(=O)Oc1cc2oc(=O)cc(-c3ccccc3)c2cc1Cl (stereo not drawn)	-8	46	32*	1	29*	40*
Cc1cc(C)c(C2=NOC3C4CCC(C4)C23)c(C)c1 (stereo not drawn)	.	.	1	-1	.	.
COc1cc(OC)c(C(=O)CCCN2CCCC2)c(OC)c1	.	.	5	-2	.	.
Cc1cccc2sc(NC(=O)C3CCN(S(=O)(=O)c4cc([N+](=O)[O-])ccc4Cl)CC3)nc12	.	.	27*	-1	22	21
CCc1ccc(C(C)NC(=O)Cn2cnc3c(=O)n(C)c(=O)n(C)c32)cc1 (stereo not drawn)	-7	1	-5	0	.	.
N=c1c(C(=O)NCc2ccco2)cc2c(=O)n3ccccc3nc2n1Cc1ccccc1	14	2	5	4	.	.
